# Paper PMC7862700, “An all-to-all approach to the identification of sequence-specific readers for epigenetic DNA modifications on cytosine”
# How the values were obtained:
# Assay in all cases: DAPPL (digital affinity profiling via proximity ligation, sequencing); 10 mM Tris-HCl pH 7.5, 50 mM NaCl, 1 mM DTT, 4% glycerol, room temperature, 30 min; GST-TFs on glutathione beads, 16-mer random dsDNA library, 0.1% formaldehyde crosslink after washing; high values mean tight binding
# [1] = molecular target: T1, FEV (Homo sapiens, UniProt Q99581 1-238); details: protein: recombinant; tags: N-terminal GST; dsDNA, one strand shown
# T1 sequence: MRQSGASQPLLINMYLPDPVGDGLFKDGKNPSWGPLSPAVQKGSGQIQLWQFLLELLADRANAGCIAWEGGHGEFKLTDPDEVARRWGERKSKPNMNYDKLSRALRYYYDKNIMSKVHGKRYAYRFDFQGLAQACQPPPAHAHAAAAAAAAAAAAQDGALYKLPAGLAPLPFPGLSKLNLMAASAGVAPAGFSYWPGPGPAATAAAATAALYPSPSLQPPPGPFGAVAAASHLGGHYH
# Procedure, shortened: (§1)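 Each value of binding signal is a hexamer's read frequency for a factor divided by the same hexamer's frequency in the tag-only sample. Barcoded, bead-captured GST fusions of human transcription factors made in yeast were pooled with that sample and incubated with 200 nmole of a random double-stranded 16-mer DNA library in Tris/NaCl/DTT/glycerol buffer at room temperature for 30 min. Washing, 0.1% formaldehyde crosslinking, proximity ligation, PCR and Illumina NextSeq500 sequencing followed.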
# [2] = molecular target: ETV5 (Homo sapiens, UniProt P41161 1-510); details: protein: recombinant; tags: N-terminal GST; dsDNA, one strand shown
# Procedure, shortened: as §1
# [3] = molecular target: HSF1 (Homo sapiens, UniProt Q00613 1-529); details: protein: recombinant; tags: N-terminal GST; chain copies: 3; dsDNA, one strand shown
# Procedure, shortened: as §1
# [4] = molecular target: T2, SPIC (Homo sapiens, UniProt Q8N5J4 1-248); details: protein: recombinant; tags: N-terminal GST; dsDNA, one strand shown
# T2 sequence: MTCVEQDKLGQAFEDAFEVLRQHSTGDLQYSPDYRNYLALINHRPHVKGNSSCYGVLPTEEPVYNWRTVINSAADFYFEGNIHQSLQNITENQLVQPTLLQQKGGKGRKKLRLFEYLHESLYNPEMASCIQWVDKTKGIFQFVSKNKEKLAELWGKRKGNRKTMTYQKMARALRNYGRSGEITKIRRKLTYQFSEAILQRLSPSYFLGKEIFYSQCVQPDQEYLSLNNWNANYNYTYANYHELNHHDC
# Procedure, shortened: as §1
# [5] = molecular target: ELF4 (Homo sapiens, UniProt Q99607 1-663); details: protein: recombinant; tags: N-terminal GST; dsDNA, one strand shown
# Procedure, shortened: as §1
# [6] = molecular target: T3, ELK4 (Homo sapiens, UniProt P28324-2 1-405); details: protein: recombinant; tags: N-terminal GST; dsDNA, one strand shown
# T3 sequence: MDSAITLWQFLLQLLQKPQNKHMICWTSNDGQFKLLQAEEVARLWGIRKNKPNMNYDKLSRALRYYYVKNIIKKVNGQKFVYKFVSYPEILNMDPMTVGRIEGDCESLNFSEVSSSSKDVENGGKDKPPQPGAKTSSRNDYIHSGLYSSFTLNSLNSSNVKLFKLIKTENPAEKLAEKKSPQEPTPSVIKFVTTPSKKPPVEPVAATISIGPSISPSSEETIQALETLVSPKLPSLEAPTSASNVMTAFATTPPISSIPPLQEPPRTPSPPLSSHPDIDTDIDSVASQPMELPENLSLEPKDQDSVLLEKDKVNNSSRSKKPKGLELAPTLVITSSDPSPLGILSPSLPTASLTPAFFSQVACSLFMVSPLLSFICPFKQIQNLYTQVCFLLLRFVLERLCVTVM
# Procedure, shortened: as §1
# [7] = molecular target: T4, ETV2 (Homo sapiens, UniProt O00321 1-342); details: protein: recombinant; tags: N-terminal GST; dsDNA, one strand shown
# T4 sequence: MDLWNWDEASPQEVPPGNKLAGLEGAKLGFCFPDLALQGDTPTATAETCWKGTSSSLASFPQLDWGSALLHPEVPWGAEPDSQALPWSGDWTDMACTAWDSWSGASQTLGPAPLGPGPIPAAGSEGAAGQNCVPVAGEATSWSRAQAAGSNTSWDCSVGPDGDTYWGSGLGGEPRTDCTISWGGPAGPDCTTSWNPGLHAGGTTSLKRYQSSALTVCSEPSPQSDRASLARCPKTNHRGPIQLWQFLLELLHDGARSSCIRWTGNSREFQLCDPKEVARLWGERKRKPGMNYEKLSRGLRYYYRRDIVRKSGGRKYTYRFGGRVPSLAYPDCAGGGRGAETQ
# Procedure, shortened: as §1
# [8] = molecular target: T5, ELF3 (Homo sapiens, UniProt P78545 1-371); details: protein: recombinant; tags: N-terminal GST; dsDNA, one strand shown
# T5 sequence: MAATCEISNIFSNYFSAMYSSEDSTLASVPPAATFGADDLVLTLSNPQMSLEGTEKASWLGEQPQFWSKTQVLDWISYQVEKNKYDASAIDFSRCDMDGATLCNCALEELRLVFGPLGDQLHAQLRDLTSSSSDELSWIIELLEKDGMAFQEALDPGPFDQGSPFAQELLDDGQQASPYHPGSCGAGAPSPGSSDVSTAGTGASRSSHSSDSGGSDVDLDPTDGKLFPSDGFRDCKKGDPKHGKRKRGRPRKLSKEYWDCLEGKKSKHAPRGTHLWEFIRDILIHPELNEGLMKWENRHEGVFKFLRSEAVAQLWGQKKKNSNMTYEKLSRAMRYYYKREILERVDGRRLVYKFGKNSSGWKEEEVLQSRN
# Procedure, shortened: as §1
# [9] = molecular target: CRX (Homo sapiens, UniProt O43186 1-299); details: protein: recombinant; tags: N-terminal GST; dsDNA, one strand shown
# Procedure, shortened: as §1
# [10] = molecular target: ETV1 (Homo sapiens, UniProt P50549 1-477); details: protein: recombinant; tags: N-terminal GST; dsDNA, one strand shown
# Procedure, shortened: as §1
# [11] = molecular target: T6, ERF (Homo sapiens, UniProt P50548 1-548); details: protein: recombinant; tags: N-terminal GST; dsDNA, one strand shown
# T6 sequence: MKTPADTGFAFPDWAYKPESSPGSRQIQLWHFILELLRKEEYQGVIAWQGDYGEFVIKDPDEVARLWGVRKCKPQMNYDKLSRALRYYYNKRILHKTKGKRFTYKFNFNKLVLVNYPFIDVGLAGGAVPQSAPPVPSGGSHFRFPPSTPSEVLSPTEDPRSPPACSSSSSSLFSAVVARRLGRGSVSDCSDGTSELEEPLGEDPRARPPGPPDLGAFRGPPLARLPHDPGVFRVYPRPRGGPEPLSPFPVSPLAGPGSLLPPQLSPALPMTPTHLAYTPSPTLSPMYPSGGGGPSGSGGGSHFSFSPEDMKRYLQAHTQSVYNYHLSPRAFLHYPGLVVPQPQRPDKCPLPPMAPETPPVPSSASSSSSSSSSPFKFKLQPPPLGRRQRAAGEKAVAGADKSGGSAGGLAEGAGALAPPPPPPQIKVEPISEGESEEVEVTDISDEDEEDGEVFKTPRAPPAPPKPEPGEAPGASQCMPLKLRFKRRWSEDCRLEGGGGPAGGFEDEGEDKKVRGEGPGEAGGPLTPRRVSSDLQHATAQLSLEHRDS
# Procedure, shortened: as §1
# [12] = molecular target: T7, ETV3L (Homo sapiens, UniProt Q6ZN32 1-361); details: protein: recombinant; tags: N-terminal GST; dsDNA, one strand shown
# T7 sequence: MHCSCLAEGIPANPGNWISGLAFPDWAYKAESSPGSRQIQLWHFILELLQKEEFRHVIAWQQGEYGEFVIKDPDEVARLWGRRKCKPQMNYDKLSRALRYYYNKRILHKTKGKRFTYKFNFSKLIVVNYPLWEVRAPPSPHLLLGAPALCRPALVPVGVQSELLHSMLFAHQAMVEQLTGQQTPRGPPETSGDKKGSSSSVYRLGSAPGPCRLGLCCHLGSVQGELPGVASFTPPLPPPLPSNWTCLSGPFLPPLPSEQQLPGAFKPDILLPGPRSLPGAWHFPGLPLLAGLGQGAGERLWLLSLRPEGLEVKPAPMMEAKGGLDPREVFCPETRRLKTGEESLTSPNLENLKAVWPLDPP
# Procedure, shortened: as §1
# [13] = molecular target: T8, ETS2 (Homo sapiens, UniProt P15036 1-469); details: protein: recombinant; tags: N-terminal GST; dsDNA, one strand shown
# T8 sequence: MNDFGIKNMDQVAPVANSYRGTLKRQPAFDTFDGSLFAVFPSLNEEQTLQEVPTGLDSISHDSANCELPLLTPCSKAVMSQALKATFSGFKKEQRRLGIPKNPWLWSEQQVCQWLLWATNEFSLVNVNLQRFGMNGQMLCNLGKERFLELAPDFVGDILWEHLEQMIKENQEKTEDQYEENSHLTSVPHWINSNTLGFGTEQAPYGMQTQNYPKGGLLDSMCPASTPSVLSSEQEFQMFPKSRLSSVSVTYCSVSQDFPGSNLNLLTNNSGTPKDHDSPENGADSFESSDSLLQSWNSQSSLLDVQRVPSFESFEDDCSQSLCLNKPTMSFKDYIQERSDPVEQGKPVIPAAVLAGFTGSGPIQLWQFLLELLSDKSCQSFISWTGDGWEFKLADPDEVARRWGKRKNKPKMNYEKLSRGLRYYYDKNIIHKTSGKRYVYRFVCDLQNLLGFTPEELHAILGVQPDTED
# Procedure, shortened: as §1
# [14] = molecular target: T9, SPDEF (Homo sapiens, UniProt O95238 1-335); details: protein: recombinant; tags: N-terminal GST; dsDNA, one strand shown
# T9 sequence: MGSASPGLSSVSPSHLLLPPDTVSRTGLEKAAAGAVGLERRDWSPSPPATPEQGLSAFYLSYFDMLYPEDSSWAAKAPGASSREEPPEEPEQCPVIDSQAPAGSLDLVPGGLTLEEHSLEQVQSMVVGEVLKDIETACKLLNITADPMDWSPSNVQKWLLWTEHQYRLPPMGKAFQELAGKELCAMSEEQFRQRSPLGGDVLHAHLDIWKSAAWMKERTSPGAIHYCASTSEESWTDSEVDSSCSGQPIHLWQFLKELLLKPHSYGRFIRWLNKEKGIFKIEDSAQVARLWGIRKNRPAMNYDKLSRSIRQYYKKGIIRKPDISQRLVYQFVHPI
# Procedure, shortened: as §1
# [15] = molecular target: T10, ETV7 (Homo sapiens, UniProt Q9Y603 1-341); details: protein: recombinant; tags: N-terminal GST; dsDNA, one strand shown
# T10 sequence: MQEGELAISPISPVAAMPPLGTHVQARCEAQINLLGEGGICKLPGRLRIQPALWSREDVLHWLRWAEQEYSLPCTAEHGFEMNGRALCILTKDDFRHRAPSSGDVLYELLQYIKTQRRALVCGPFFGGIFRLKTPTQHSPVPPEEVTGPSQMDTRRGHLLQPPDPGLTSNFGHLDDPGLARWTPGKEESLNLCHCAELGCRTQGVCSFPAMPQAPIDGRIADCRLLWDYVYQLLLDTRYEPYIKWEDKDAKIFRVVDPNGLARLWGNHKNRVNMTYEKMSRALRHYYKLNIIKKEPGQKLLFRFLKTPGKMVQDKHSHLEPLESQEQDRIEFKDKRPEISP
# Procedure, shortened: as §1
# [16] = molecular target: T11, ELF5 (Homo sapiens, UniProt Q9UKW6-2 1-255); details: protein: recombinant; tags: N-terminal GST; dsDNA, one strand shown
# T11 sequence: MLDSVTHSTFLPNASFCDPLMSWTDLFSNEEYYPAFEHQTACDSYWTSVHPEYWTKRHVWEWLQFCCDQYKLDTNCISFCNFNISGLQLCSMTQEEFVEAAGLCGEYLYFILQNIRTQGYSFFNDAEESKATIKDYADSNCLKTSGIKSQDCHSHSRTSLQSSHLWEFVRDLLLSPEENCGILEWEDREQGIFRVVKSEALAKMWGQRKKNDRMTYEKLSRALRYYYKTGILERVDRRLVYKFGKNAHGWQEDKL
# Procedure, shortened: as §1
# [17] = molecular target: T12, ETV3 (Homo sapiens, UniProt P41162-2 1-143); details: protein: recombinant; tags: N-terminal GST; dsDNA, one strand shown
# T12 sequence: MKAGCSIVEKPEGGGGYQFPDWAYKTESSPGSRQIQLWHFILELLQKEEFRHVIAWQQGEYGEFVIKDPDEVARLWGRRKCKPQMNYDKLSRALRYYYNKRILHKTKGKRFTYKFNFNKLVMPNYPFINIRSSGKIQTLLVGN
# Procedure, shortened: as §1
# [18] = molecular target: ETV6 (Homo sapiens, UniProt P41212 1-452); details: protein: recombinant; tags: N-terminal GST; dsDNA, one strand shown
# Procedure, shortened: as §1
# ETV1, sequence (P50549 whole entry): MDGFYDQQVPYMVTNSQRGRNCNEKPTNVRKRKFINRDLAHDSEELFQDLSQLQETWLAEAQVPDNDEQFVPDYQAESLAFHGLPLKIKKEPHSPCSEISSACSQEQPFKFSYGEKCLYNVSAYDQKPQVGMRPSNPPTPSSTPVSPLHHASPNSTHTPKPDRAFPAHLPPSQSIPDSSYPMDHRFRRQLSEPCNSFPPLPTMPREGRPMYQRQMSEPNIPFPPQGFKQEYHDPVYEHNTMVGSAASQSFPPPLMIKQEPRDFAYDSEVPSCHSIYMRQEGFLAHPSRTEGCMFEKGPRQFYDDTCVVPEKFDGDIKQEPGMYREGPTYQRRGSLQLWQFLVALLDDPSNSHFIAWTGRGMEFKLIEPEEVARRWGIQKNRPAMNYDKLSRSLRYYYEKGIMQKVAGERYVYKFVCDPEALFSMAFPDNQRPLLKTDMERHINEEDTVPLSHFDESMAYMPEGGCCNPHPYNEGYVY
# CRX, sequence (O43186 whole entry): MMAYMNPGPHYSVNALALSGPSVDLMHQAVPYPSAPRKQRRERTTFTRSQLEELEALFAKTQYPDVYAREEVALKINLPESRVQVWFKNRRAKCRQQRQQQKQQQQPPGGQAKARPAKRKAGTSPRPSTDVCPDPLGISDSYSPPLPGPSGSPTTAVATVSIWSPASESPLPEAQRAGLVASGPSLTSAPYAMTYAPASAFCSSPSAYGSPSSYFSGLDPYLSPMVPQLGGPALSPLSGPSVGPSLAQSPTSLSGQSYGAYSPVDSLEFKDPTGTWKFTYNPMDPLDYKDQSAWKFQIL
# ETV6, sequence (P41212 whole entry): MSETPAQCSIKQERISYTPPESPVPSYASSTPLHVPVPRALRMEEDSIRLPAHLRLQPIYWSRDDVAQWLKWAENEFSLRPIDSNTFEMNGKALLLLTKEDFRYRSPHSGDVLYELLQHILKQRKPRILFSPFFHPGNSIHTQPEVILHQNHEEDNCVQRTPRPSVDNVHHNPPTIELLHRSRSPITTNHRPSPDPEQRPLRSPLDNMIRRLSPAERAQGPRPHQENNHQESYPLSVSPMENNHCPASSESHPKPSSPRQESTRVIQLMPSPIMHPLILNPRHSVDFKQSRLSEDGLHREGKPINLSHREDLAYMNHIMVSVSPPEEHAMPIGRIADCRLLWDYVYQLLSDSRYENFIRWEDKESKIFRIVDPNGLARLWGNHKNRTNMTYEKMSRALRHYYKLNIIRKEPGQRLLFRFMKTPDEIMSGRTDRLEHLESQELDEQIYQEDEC
# HSF1, sequence (Q00613 whole entry): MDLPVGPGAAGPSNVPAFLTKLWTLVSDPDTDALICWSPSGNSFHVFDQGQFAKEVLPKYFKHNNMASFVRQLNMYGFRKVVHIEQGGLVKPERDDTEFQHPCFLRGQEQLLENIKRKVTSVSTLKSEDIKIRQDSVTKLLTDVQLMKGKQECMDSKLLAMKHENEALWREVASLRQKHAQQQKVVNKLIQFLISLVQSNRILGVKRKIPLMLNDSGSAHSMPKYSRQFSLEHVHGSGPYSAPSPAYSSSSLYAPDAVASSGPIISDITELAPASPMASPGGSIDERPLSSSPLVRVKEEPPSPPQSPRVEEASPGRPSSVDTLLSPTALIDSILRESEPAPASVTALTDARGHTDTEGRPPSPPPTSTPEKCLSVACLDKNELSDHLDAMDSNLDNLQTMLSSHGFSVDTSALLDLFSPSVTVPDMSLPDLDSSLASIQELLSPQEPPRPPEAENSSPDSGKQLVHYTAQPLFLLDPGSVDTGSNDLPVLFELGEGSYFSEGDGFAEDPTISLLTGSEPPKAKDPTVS
# ELF4, sequence (Q99607 whole entry): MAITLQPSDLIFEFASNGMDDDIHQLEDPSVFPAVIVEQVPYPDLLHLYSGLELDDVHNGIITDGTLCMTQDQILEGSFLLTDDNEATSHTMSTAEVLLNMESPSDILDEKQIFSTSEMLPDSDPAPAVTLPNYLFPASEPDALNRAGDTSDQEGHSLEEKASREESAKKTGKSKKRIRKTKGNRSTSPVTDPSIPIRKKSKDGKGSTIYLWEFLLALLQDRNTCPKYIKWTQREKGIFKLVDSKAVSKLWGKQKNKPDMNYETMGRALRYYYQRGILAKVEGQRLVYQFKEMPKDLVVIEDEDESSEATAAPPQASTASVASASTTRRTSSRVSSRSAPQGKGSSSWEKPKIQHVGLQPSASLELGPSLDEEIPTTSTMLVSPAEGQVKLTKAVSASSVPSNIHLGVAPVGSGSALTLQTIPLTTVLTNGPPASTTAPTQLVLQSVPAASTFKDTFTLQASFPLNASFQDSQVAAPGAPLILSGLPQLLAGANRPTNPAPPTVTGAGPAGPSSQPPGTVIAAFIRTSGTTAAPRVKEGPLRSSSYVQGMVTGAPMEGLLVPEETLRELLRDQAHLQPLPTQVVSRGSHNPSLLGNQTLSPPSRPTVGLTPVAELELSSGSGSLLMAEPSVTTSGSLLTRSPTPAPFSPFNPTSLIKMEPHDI
# ETV5, sequence (P41161 whole entry): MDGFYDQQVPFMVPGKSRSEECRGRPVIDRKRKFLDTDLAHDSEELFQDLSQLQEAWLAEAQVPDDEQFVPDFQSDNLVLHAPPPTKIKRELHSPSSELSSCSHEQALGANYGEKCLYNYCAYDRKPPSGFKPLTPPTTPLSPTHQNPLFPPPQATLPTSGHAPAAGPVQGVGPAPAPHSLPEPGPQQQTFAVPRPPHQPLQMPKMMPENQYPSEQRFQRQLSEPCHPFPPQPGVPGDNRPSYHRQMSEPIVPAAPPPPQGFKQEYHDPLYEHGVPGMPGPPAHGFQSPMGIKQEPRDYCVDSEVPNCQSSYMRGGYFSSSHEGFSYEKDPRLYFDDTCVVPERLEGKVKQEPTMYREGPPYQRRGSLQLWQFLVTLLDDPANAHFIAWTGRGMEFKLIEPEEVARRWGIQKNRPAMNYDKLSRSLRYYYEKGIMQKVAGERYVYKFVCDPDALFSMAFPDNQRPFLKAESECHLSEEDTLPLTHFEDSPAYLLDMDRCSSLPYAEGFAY
sequence,measurement,setting,value
ATGCAA,binding signal,[1],"1.23 fold enrichment (6-mer frequency, TF over GST control)"
same,binding signal,[2],"1.25 fold enrichment (6-mer frequency, TF over GST control)"
same,binding signal,[3],"1.08 fold enrichment (6-mer frequency, TF over GST control)"
same,binding signal,[4],"1.11 fold enrichment (6-mer frequency, TF over GST control)"
same,binding signal,[5],"1.25 fold enrichment (6-mer frequency, TF over GST control)"
same,binding signal,[6],"1.32 fold enrichment (6-mer frequency, TF over GST control)"
same,binding signal,[7],"1.26 fold enrichment (6-mer frequency, TF over GST control)"
same,binding signal,[8],"1.36 fold enrichment (6-mer frequency, TF over GST control)"
same,binding signal,[9],"1.07 fold enrichment (6-mer frequency, TF over GST control)"
same,binding signal,[10],"1.26 fold enrichment (6-mer frequency, TF over GST control)"
same,binding signal,[11],"1.23 fold enrichment (6-mer frequency, TF over GST control)"
same,binding signal,[12],"1.26 fold enrichment (6-mer frequency, TF over GST control)"
same,binding signal,[13],"1.26 fold enrichment (6-mer frequency, TF over GST control)"
same,binding signal,[14],"1.3 fold enrichment (6-mer frequency, TF over GST control)"
same,binding signal,[15],"1.19 fold enrichment (6-mer frequency, TF over GST control)"
same,binding signal,[16],"1.26 fold enrichment (6-mer frequency, TF over GST control)"
same,binding signal,[17],"1.17 fold enrichment (6-mer frequency, TF over GST control)"
same,binding signal,[18],"1.24 fold enrichment (6-mer frequency, TF over GST control)"
